# Values joined by “and” are separate entries in the source; they are usually repeats but may differ in a detail not shown here. Identical values can stand only once. Some compounds were tested as several samples or in several runs, with calls that do not always agree. Active and inactive are the calls of the source. Rule for the calls: active = hit-call score of the fitted dose curve at least 0.9, where 1 is the maximum; inactive = score below 0.9.
# How the values were obtained:
# [1] = read-out: Interferon-gamma inducible Protein 10 (IP10), CXCL10 (gene 3627); assay: BSK_BE3C_IP10: BioMAP Diversity Plus: BE3C Assay for Interferon-gamma inducible Protein 10 (IP10) Biomarker Activity (AID 2283034); details: primary human bronchial epithelial cells; actives raise or lower the signal
# Summary of the method: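 IP-10 quantified by ELISA serves as the endpoint. Cells: primary human bronchial epithelium, read 24 h after compound addition. Activity is derived by bidirectional fitting with DMSO as negative control.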
# [2] = read-out: Monokine induced gamma interferon (MIG), CXCL9 (gene 4283); assay: BSK_BE3C_MIG: BioMAP Diversity Plus: BE3C Assay for Monokine induced gamma interferon (MIG) Biomarker Activity (AID 2283035); details: primary human bronchial epithelial cells; actives raise or lower the signal;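 note: MIG protein measured by ELISA in BE3C cultures after 24 h of dosing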
# Summary of the method: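 hu bronchial epithelial 1° cells, 24 h cpd; MIG by ELISA; bidirectional fit, DMSO = baseline.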
# [3] = read-out: Plasminogen activator inhibitor-1 (PAI1), SERPINE1 (gene 5054); assay: BSK_BE3C_PAI1: BioMAP Diversity Plus: BE3C Assay for Plasminogen activator inhibitor-1 (PAI1) Biomarker Activity (AID 2283037); details: primary human bronchial epithelial cells; actives raise or lower the signal
# Summary of the method: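 Values derive from bidirectional fitting against DMSO baseline of PAI-1 levels, measured by ELISA in human bronchial epithelial cells 24 h after compound addition.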
# [4] = read-out: urokinase plasminogen activator (uPA), PLAU (gene 5328); assay: BSK_BE3C_uPA: BioMAP Diversity Plus: BE3C Assay for urokinase plasminogen activator (uPA) Biomarker Activity (AID 2283038); details: primary human bronchial epithelial cells; actives raise or lower the signal;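 note: uPA protein level quantified by ELISA in cell cultures; uPA read one day after compound addition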
# Summary of the method: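 Using confluent primary human lung bronchial epithelial cultures, we dosed chemicals, waited 24 h, then ran a uPA ELISA, fitting bidirectionally against DMSO.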
# [5] = read-out: Urokinase-type plasminogen activator receptor (uPAR), PLAUR (gene 5329); assay: BSK_BE3C_uPAR: BioMAP Diversity Plus: BE3C Assay for Urokinase-type plasminogen activator receptor (uPAR) Biomarker Activity (AID 2283039); details: primary human bronchial epithelial cells; actives raise or lower the signal;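 note: uPAR protein level measured by ELISA on the cells; cells exposed to compound for one day before measurement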
# Summary of the method: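 Steps: dose human primary bronchial epithelial cells, incubate 24 h, measure uPAR by ELISA, then fit gain- or loss-of-signal response bidirectionally relative to DMSO.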
# [6] = read-out: Interleukin-6 (IL6), IL6 (gene 3569); assay: BSK_CASM3C_IL6: BioMAP Diversity Plus: CASM3C Assay for Interleukin-6 (IL6) Biomarker Activity for (AID 2283040); details: primary human coronary artery smooth muscle cells; actives raise or lower the signal
# [7] = read-out: Tissue plasminogen activator (tPA), PLAT (gene 5327); assay: BSK_BE3C_tPA: BioMAP Diversity Plus: BE3C Assay for Tissue plasminogen activator (tPA) Biomarker Activity (AID 2283041); details: primary human bronchial epithelial cells; actives raise or lower the signal;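 note: tPA level quantified by ELISA one day after compound addition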
# Summary of the method: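 Gain- or loss-of-signal in tPA, measured by ELISA, derived by bidirectional fitting against DMSO. Cells: human primary bronchial epithelial; read at 24 h after chemical dosing.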
# [8] = read-out: Interleukin-8 (IL8), CXCL8 (gene 3576); assay: BSK_CASM3C_IL8: BioMAP Diversity Plus: CASM3C Assay for Interleukin-8 (IL8) Biomarker Activity (AID 2283042); details: primary human coronary artery smooth muscle cells; actives raise or lower the signal;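 note: IL-8 protein level quantified by ELISA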
# [9] = read-out: Human Leukocyte Antigen - DR isotype (HLADR), HLA-DRA (gene 3122); assay: BSK_CASM3C_HLADR: BioMAP Diversity Plus: CASM3C Assay for Human Leukocyte Antigen - DR isotype (HLADR) Biomarker Activity (AID 2283043); details: primary human coronary artery smooth muscle cells; actives raise or lower the signal;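 note: cell-surface HLA-DR protein level quantified by ELISA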
# [10] = read-out: Macrophage colony-stimulating factor (MCSF), CSF1 (gene 1435); assay: BSK_CASM3C_MCSF: BioMAP Diversity Plus: CASM3C Assay for Macrophage colony-stimulating factor (MCSF) Biomarker Activity (AID 2283044); details: primary human coronary artery smooth muscle cells; actives raise or lower the signal;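 note: M-CSF protein amount quantified by ELISA after 24 h exposure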
# [11] = read-out: Low-density lipoprotein receptor (LDLR), LDLR (gene 3949); assay: BSK_CASM3C_LDLR: BioMAP Diversity Plus: CASM3C Assay for Low-density lipoprotein receptor (LDLR) Biomarker Activity (AID 2283045); details: primary human coronary artery smooth muscle cells; actives raise or lower the signal;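 note: LDLR protein level on the cell surface quantified by ELISA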
# [12] = read-out: Monocyte Chemoattractant Protein-1 (MCP1), CCL2 (gene 6347); assay: BSK_CASM3C_MCP1: BioMAP Diversity Plus: CASM3C Assay for Monocyte Chemoattractant Protein-1 (MCP1) Biomarker Activity (AID 2283046); details: primary human coronary artery smooth muscle cells; actives raise or lower the signal;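 note: MCP-1 level quantified by ELISA 24 h after dosing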
# [13] = BSK_CASM3C_Proliferation: Cell Proliferation Assessment in the BioMAP Diversity Plus: CASM3C Assay (AID 2283047); details: primary human coronary artery smooth muscle cells;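 note: sulforhodamine B total protein stain as relative cell number at 560 nm; sub-confluent cells exposed 48 h before staining; fitted both ways against DMSO so gain or loss of cell number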
# [14] = read-out: Monokine induced gamma interferon (MIG), CXCL9 (gene 4283); assay: BSK_CASM3C_MIG: BioMAP Diversity Plus: CASM3C Assay for Monokine induced gamma interferon (MIG) Biomarker Activity (AID 2283048); details: primary human coronary artery smooth muscle cells; actives raise or lower the signal;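 note: MIG protein level measured by ELISA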
# [15] = read-out: serum amyloid A (SAA), SAA1 (gene 6288); assay: BSK_CASM3C_SAA: BioMAP Diversity Plus: CASM3C Assay for serum amyloid A (SAA) Biomarker Activity (AID 2283049); details: primary human coronary artery smooth muscle cells; actives raise or lower the signal;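 note: SAA protein level quantified by ELISA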
# [16] = BSK_CASM3C_SRB: Viability Assessment in the BioMAP Diversity Plus: CASM3C Assay (AID 2283050); details: primary human coronary artery smooth muscle cells;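 note: total protein by SRB staining as cytotoxicity measure in parallel cultures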
# [17] = read-out: Thrombomodulin, THBD (gene 7056); assay: BSK_CASM3C_Thrombomodulin: BioMAP Diversity Plus: CASM3C Assay for Thrombomodulin Biomarker Activity (AID 2283051); details: primary human coronary artery smooth muscle cells; actives raise or lower the signal;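 note: thrombomodulin protein level measured by ELISA 24 h after dosing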
# [18] = read-out: Tissue Factor, F3 (gene 2152); assay: BSK_CASM3C_TissueFactor: BioMAP Diversity Plus: CASM3C Assay for Tissue Factor Biomarker Activity (AID 2283052); details: primary human coronary artery smooth muscle cells; actives raise or lower the signal;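 note: cell surface tissue factor protein level read by ELISA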
# [19] = read-out: Interferon-gamma inducible Protein 10 (IP10), CXCL10 (gene 3627); assay: BSK_hDFCGF_IP10: BioMAP Diversity Plus: hDFCGF Assay for Interferon-gamma inducible Protein 10 (IP10) Biomarker Activity (AID 2283053); details: primary human foreskin fibroblasts; actives raise or lower the signal
# Summary of the method: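 Cells: human dermal foreskin fibroblasts. Exposure: 24 h post-dosing. Detection: IP-10 ELISA, with values expressed against DMSO controls and fitted in both directions.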
# [20] = read-out: Transforming growth factor beta 1 (TGFb1), TGFB1 (gene 7040); assay: BSK_BE3C_TGFb1: BioMAP Diversity Plus: BE3C Assay for Transforming growth factor beta 1 (TGFb1) Biomarker Activity (AID 2283036;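 note: TGF-b1 protein level measured by ELISA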); details: primary human bronchial epithelial cells; actives raise or lower the signal
# Summary of the method: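 Bronchial epithelial primary cells are treated with test chemical, then TGF-b1 is quantified by ELISA after 24 hours. Values derive from bidirectional fitting against DMSO, with cytotoxicity checked by SRB staining in parallel cultures.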
smiles,measurement,setting,value
O=C(O)C(F)(F)OC(F)(F)C(F)(F)OC(F)(F)C(=O)O,outcome,[1],inactive
same,outcome,[2],inactive
same,outcome,[3],inactive
same,outcome,[4],inactive
same,outcome,[5],inactive
same,outcome,[6],inactive
same,outcome,[7],inactive
same,outcome,[8],inactive
same,outcome,[9],inactive
same,outcome,[10],inactive
same,outcome,[11],inactive
same,outcome,[12],inactive
same,outcome,[13],inactive
same,outcome,[14],inactive
same,outcome,[15],inactive
same,outcome,[16],inactive
same,outcome,[17],inactive
same,outcome,[18],inactive
same,outcome,[19],inactive
OCC(F)(F)OC(F)(F)C(F)(F)OC(F)(F)C(F)(F)OC(F)(F)F,outcome,[1],inactive
same,outcome,[2],inactive
same,outcome,[3],inactive
same,outcome,[4],inactive
same,outcome,[5],inactive
same,outcome,[6],inactive
same,outcome,[7],inactive
same,outcome,[8],inactive
same,AC50,[9],48.6 µM (active)
same,outcome,[9],inactive
same,AC50,[10],17.5 µM (active)
same,outcome,[10],inactive
same,outcome,[11],inactive
same,AC50,[12],47.3 µM (active)
same,outcome,[12],inactive
same,AC50,[13],18.7 µM (active) and 28.5 µM (active)
same,AC50,[14],30 µM (active)
same,outcome,[14],inactive
same,AC50,[15],35 µM (active)
same,outcome,[15],inactive
same,AC50,[16],32.9 µM (active) and 44.3 µM (active)
same,outcome,[17],inactive
same,outcome,[18],inactive
same,outcome,[19],inactive
N#Cc1cc([N+](=O)[O-])ccc1N,outcome,[1],inactive
same,outcome,[2],inactive
same,outcome,[20],inactive
same,outcome,[3],inactive
same,outcome,[4],inactive
same,outcome,[5],inactive
same,outcome,[6],inactive
same,outcome,[7],inactive
same,outcome,[8],inactive
same,outcome,[9],inactive
same,outcome,[10],inactive
same,outcome,[11],inactive
same,outcome,[12],inactive
same,outcome,[13],inactive
same,outcome,[14],inactive
same,outcome,[15],inactive
same,outcome,[16],inactive
same,outcome,[17],inactive
same,outcome,[18],inactive
same,outcome,[19],inactive
c1ccc2c(c1)sc1ccccc12,outcome,[1],inactive
same,outcome,[2],inactive
same,outcome,[20],inactive
same,outcome,[3],inactive
same,outcome,[4],inactive
same,outcome,[5],inactive
same,outcome,[6],inactive
same,outcome,[7],inactive
same,outcome,[8],inactive
same,outcome,[9],inactive
same,outcome,[10],inactive
same,outcome,[11],inactive
same,outcome,[12],inactive
same,outcome,[13],inactive
same,outcome,[14],inactive
same,outcome,[15],inactive
same,outcome,[16],inactive
same,outcome,[17],inactive
same,outcome,[18],inactive
same,outcome,[19],inactive
O=C(O)C(F)(OC(F)(F)C(F)(F)C(F)(F)F)C(F)(F)F (centres undefined),outcome,[1],inactive
same,outcome,[2],inactive
same,AC50,[3],0.22 µM (active)
same,outcome,[3],inactive
same,outcome,[4],inactive
same,outcome,[5],inactive
same,outcome,[6],inactive
same,outcome,[7],inactive
same,outcome,[8],inactive
same,outcome,[9],inactive
same,AC50,[10],0.218 µM (active)
same,outcome,[10],inactive
same,outcome,[11],inactive
same,outcome,[12],inactive
same,AC50,[13],5.17 µM (active)
same,outcome,[13],inactive
same,outcome,[14],inactive
same,outcome,[15],inactive
same,outcome,[16],inactive
same,AC50,[17],2.48 µM (active)
same,outcome,[17],inactive
same,outcome,[18],inactive
same,outcome,[19],inactive
CCCN(CCC)c1c([N+](=O)[O-])cc(C(C)C)cc1[N+](=O)[O-],outcome,[1],inactive
same,outcome,[2],inactive
same,outcome,[20],inactive
same,outcome,[3],inactive
same,outcome,[4],inactive
same,outcome,[5],inactive
same,outcome,[6],inactive
same,outcome,[7],inactive
same,outcome,[8],inactive
same,outcome,[10],inactive
same,AC50,[11],20 µM (active)
same,outcome,[12],inactive
same,AC50,[13],31.7 µM (active)
same,outcome,[14],inactive
same,outcome,[15],inactive
same,outcome,[16],inactive
same,AC50,[17],20 µM (active)
same,outcome,[18],inactive
same,AC50,[19],20 µM (active)
OCC(F)(F)OC(F)(F)C(F)(F)OC(F)(F)CO,outcome,[1],inactive
same,outcome,[2],inactive
same,outcome,[3],inactive
same,outcome,[4],inactive
same,outcome,[5],inactive
same,outcome,[6],inactive
same,outcome,[7],inactive
same,outcome,[8],inactive
same,outcome,[9],inactive
same,outcome,[10],inactive
same,outcome,[11],inactive
same,outcome,[12],inactive
same,outcome,[13],inactive
same,outcome,[14],inactive
same,outcome,[15],inactive
same,outcome,[16],inactive
same,outcome,[17],inactive
same,outcome,[18],inactive
same,outcome,[19],inactive
